Rows were chosen to be rich in hits. Some 8.3% of all compounds tested hit in one or more screens of this group.
MARV entry inh – blocks Marburg virus binding to or entry into cells; Marburg virus pseudotyped entry inhibition, cell reporter; Potency, µM (top dose mostly 37.8 µM), without a hit: top-dose activity change, negative = inhibition, actives largely listed as inhibitors; actives 1.8% (n = 300,000); AID 540276; calls by dose curve; tested in HEK293 cells; further: potency means the concentration at half of the fitted maximal effect
HCV inhibitor – inhibitors of hepatitis C virus infection; AID 651820; Potency, µM (titrated, usually from 41.8 µM), for inactives: at the highest dose activity change, negative = inhibition, hits mostly inhibitors; Huh7.5.1 HCVcc-Cre infection, luciferase reporter, 44 h; actives 3.4% (n = 340,000); further: potency means the concentration at half of the fitted maximal effect
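Infectious HCV cell culture screen: compound-treated cells (1,000/well, pre-plated 4 h) are infected with HCVcc-Cre at roughly 0.5 moi and grown 44 h. Infection is quantified by luciferase signal after 15 min substrate incubation at room temperature.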
FMDV antiviral – foot and mouth disease virus antiviral activity; FMDV antiviral cell-based qHTS; Potency, µM (top dose mostly 57.9 µM), for inactives: at the top dose activity change, negative = inhibition, usual class: inhibitors; actives 1.2% (n = 410,000); AID 1159524; calls by dose curve; tested in HEK293T cells; further: read-out not given here; potency means the concentration at half of the fitted maximal effect; nearly all actives have a fitted effect of over 45% in size
HCMV inh – human cytomegalovirus inhibition | activity change, negative = inhibition, % at 57.5 µM | HFF cells, HCMV-luciferase reporter, 72 h; stronger effect = lower value | actives 4.5% (n = 410,000) | AID 1259415; in the data active means activity change below about -60%; inconclusive means no clear call, values can overlap the other calls; inactive means above about -39%
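Steps: HFFs plated, 16 h 37C; compounds added; HCMV-luciferase added to MOI 1 PFU/cell; 72 h 37C; OneGlo reagent, 5 min room temperature; luminescence read, normalized to controls.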
Giardia FBPA inh – blocks Giardia fructose-bisphosphate aldolase activity. purified Giardia FBPA. A8B2U2. Potency, µM (doses to about 59.6 µM), inactives show top-dose activity, negative = inhibition, most hits filed as inhibitors. actives 0.71% (n = 290,000); further: potency means the concentration at half of the fitted maximal effect; nearly all actives have a fitted effect of over 55% in size
Target sequence (A8B2U2 whole entry, looked up): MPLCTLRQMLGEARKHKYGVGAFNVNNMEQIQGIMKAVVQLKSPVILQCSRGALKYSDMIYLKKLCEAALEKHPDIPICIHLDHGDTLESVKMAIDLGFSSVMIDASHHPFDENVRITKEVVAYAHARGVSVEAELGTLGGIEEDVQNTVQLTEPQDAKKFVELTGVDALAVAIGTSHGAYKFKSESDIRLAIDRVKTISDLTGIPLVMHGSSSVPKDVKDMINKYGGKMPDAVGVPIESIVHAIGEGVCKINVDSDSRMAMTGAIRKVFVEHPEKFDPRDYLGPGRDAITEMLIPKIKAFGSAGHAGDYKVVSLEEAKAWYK
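Giardia FBPA (40 nM reagent) was preincubated 10 min at RT with compound (up to 57.5 uM final), then substrate plus GAPDH/TPI/NAD/arsenate coupling system with diaphorase/resazurin was added; resorufin fluorescence (525/598 nm) was read after 20 min.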
LASV entry inh – inhibitors of Lassa virus binding or cell entry | Lassa virus pseudotype entry inhibition, cell reporter | Potency, µM (doses to about 37.9 µM), without a hit: at the top dose activity change, negative = inhibition, hits mostly inhibitors | actives 1.2% (n = 300,000) | AID 540256; calls by dose curve; tested in HEK293 cells; further: potency means the concentration at half of the fitted maximal effect; nearly all actives have a fitted effect of over 50% in size
Numbers without * were called inactive; ? = inconclusive; . = no result given; + = active, no number; [ ] = remark or other dose. Unless noted, the call rests on the fitted dose curve; in most records, active means well fitted curve in the direction sought with a large enough effect; inconclusive means small, poorly fitted or top-dose-only effect, or another doubt; inactive means no such curve, though single readings can be large; an effect the other way counts as inactive or inconclusive. On the % scale 0 is the no-effect control and ±100 the full control effect.

SMILES | MARV entry inh | HCV inhibitor | FMDV antiviral | HCMV inh | Giardia FBPA inh | LASV entry inh
OC(COC1CCCCC1)CN1CCN(c2ccccc2)CC1 (stereo not drawn) | -3% | 1% | -9% | 10 | ? | 4%
CCCN1CCc2nc(N3CCN(c4ncccn4)CC3)ncc2C1 | . | . | 0% | 1 | . | 8%[46.1 µM]
Cc1ccc(CNC(=O)c2c[nH]c3ccc(S(=O)(=O)N4CCOCC4)cc3c2=O)cc1 | . | . | -8% | -12 | . | ?
COC(=O)C1=C2SC(C)C(=O)N2C(N)=C(C#N)C1c1ccc(OC)c(OC)c1 (stereo not drawn) | 11% | -1% | -21% | -7 | ? | ?
c1cncc(-c2nc(NCC3COc4ccccc4O3)c3ccccc3n2)c1 (stereo not drawn) | ? | 11µM* | 22µM* | -17 | 0% | -30%
Cn1c(=O)c2c(nc(CN3CCc4ccccc4C3)n2Cc2ccccc2)n(C)c1=O | ? | 13µM* | ? | -19 | 0% | -29%
CN1[C@@H]2CC[C@H]1CC(OC(c1ccccc1)c1ccccc1)C2 (stereo partly drawn) | 5µM* | . | 0% | . | 3% | .
CN(Cc1ccccc1)c1nc(N)c([N+](=O)[O-])c(NCc2ccccc2)n1 | ? | ? | 35µM* | ? | -2% | ?
O=C(Nn1c(O)c(C=C2N=c3ccccc3=N2)sc1=S)c1ccccc1Cl | -5% | -1% | -10% | -91* | -14% | ?
O=S(=O)(c1ccccc1)N1CCN(C2CCN(Cc3ccccc3)CC2)CC1 | -7% | ? | 0% | -23 | 7% | -4%
CCCC(=O)NC(c1cccs1)c1cc([N+](=O)[O-])c2cccnc2c1O (stereo not drawn) | ? | ? | 0% | -99* | ? | ?
C[C@H](O)C#Cc1cnc2c(c1)C(=O)N([C@H](C)CO)C[C@@H](C)[C@@H](CN(C)Cc1ccc(-c3ccccc3)cc1)O2 | . | . | -17% | -71* | . | .
O=c1cnc2cnc(N3CCOCC3)nc2n1C[C@H]1CCCO1 | . | . | -9% | . | 0% | .
COc1cc(OC)cc(-c2cc3nc(C)c(CCC(=O)O)c(C)n3n2)c1 | -2% | 11% | 1.4µM* | -79* | -2% | .
Cc1cc(Nc2ccc(Br)cc2)nc(-c2ccccc2O)n1 | . | 13µM* | 14% | 6 | 7% | .
O=C(NCCc1ccccn1)c1cnn(-c2ncc3c(n2)-c2ccccc2CC3)c1C1CC1 | . | . | -27% | . | . | .
Cc1c(C(=O)Nc2ccc(Cc3ccncc3)cc2)cccc1[N+](=O)[O-] | ? | -14% | -2% | -79* | -2% | 1%
CN(N=Cc1ccc2c(c1)OCO2)C(=O)c1ccccc1N | . | . | . | 21 | . | .
N#C/C(=C/c1ccccc1[N+](=O)[O-])c1nnc2n1CCCCC2 | 17% | -13% | -7% | -60* | 1% | 3%
c1ccc(-c2cc(-c3nc(-c4ccccn4)no3)c3ccccc3n2)cc1 | 14% | -10% | ? | -16 | . | ?
O=C(N/N=C(\c1ccccc1)c1ccccn1)c1cccc([N+](=O)[O-])c1 | . | ? | -8% | . | ? | .
CC(Cl)=CCn1c(NCCc2ccccc2)nc2c1c(=O)n(C)c(=O)n2C | . | . | 13µM* | -87* | . | .
COc1cc(/C=N/Nc2ccccn2)cc(OC)c1O | ? | ? | 23% | 21 | -10% | 7.9µM*
O=C(NNC1=C(C(=O)C(F)(F)F)CCC1)c1ccccc1O | -21% | 32% | -19% | 55 | -21% | -10%
COc1ccc(NC(=O)Cn2ncc3c4ccccc4n(Cc4ccccc4)c3c2=O)cc1OC | 8%[46.1 µM] | . | 0% | 12 | . | -17%[46.1 µM]
CC(=O)c1cc(-c2ccccc2)n(CC(=O)Nc2ccc(C)cc2C)c1C | . | . | 9% | + | . | 3%[46.1 µM]
O=C(N/N=C/c1cc([N+](=O)[O-])ccc1O)c1ccc(COc2ccc3c(c2)CCC3)o1 | ? | -27% | ? | -96* | 16% | ?
